# Results as given in publication PMC7862700, “An all-to-all approach to the identification of sequence-specific readers for epigenetic DNA modifications on cytosine”.
# Assays:
# Assay in all cases: DAPPL (digital affinity profiling via proximity ligation, sequencing); 10 mM Tris-HCl pH 7.5, 50 mM NaCl, 1 mM DTT, 4% glycerol, room temperature, 30 min; GST-TFs on glutathione beads, 16-mer random dsDNA library, 0.1% formaldehyde crosslink after washing; high values mean tight binding
# FLI1 = target: T1, FLI1 (Homo sapiens, UniProt Q01543 1-452); settings: protein: recombinant; tags: N-terminal GST; dsDNA, one strand shown
# T1 sequence: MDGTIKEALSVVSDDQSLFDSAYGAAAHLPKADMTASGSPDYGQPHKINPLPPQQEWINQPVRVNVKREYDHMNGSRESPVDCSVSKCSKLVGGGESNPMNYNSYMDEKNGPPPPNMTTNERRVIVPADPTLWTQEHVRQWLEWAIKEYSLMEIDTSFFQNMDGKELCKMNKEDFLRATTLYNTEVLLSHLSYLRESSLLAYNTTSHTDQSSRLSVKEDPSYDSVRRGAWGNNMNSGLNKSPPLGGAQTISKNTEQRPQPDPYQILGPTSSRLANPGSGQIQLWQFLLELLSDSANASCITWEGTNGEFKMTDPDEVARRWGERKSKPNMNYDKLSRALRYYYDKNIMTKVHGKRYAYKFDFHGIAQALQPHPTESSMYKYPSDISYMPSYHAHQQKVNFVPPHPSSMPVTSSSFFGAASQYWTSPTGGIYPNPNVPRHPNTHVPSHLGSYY
# How it was run: (§1)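 Binding signal is defined as a hexamer's read frequency for one factor over its frequency for the tag-only sample. To obtain reads, GST-fused human transcription factors were expressed in yeast, captured on glutathione beads, barcoded with DNA and pooled with that sample. Pools met 200 nmole of a 16-mer random double-stranded DNA library in Tris/NaCl/DTT/glycerol buffer for 30 min at room temperature before washing, 0.1% formaldehyde crosslinking, proximity ligation (BsaI/T4 ligase, 1 h, 37 °C), PCR and Illumina NextSeq500 sequencing.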
# ELK1 = target: T2, ELK1 (Homo sapiens, UniProt P19419 1-428); settings: protein: recombinant; tags: N-terminal GST; dsDNA, one strand shown
# T2 sequence: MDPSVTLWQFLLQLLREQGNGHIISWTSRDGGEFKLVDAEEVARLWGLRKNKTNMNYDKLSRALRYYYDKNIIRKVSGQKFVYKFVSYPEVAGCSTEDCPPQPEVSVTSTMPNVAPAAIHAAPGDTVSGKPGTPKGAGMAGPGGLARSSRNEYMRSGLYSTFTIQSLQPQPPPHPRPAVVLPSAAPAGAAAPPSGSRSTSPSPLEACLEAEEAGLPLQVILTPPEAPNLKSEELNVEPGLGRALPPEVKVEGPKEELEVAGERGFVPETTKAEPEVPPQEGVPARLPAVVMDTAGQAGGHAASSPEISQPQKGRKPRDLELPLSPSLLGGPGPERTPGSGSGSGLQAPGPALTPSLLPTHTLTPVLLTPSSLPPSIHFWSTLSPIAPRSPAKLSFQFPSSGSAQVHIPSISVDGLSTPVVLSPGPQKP
# How it was run: as §1
# GABPA = target: T3, GABPA (Homo sapiens, UniProt Q06546 1-454); settings: protein: recombinant; tags: N-terminal GST; dsDNA, one strand shown
# T3 sequence: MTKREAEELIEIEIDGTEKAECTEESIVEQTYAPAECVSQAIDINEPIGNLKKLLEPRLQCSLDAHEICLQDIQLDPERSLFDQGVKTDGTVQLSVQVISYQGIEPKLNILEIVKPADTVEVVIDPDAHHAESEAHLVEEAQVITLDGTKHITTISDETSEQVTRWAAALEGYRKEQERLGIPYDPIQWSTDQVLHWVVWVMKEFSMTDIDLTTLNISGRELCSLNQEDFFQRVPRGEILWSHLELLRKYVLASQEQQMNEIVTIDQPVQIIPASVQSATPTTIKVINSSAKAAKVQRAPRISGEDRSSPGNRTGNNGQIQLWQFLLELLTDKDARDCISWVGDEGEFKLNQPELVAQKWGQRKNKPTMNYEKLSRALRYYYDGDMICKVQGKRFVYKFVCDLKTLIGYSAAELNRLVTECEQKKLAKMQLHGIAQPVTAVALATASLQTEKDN
# How it was run: as §1
# ERG = target: T4, ERG (Homo sapiens, UniProt P11308 1-479); settings: protein: recombinant; tags: N-terminal GST; dsDNA, one strand shown
# T4 sequence: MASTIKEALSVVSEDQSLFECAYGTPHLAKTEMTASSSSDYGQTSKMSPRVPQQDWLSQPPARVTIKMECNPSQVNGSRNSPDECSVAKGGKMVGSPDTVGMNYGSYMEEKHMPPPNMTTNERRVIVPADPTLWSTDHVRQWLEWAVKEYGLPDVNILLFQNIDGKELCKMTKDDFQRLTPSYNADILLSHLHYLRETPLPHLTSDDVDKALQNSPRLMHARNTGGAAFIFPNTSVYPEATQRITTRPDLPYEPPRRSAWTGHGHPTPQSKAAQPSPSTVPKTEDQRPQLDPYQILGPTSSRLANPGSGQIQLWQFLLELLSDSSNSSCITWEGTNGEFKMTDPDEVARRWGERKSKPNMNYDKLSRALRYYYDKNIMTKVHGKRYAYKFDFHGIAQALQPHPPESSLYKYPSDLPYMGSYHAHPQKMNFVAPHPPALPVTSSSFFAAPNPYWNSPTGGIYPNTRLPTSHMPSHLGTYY
# How it was run: as §1
# ELF1 = ELF1 (Homo sapiens, UniProt P32519 1-619); settings: protein: recombinant; tags: N-terminal GST; dsDNA, one strand shown
# How it was run: as §1
# EHF = target: T5, EHF (Homo sapiens, UniProt Q9NZC4 1-300); settings: protein: recombinant; tags: N-terminal GST; dsDNA, one strand shown
# T5 sequence: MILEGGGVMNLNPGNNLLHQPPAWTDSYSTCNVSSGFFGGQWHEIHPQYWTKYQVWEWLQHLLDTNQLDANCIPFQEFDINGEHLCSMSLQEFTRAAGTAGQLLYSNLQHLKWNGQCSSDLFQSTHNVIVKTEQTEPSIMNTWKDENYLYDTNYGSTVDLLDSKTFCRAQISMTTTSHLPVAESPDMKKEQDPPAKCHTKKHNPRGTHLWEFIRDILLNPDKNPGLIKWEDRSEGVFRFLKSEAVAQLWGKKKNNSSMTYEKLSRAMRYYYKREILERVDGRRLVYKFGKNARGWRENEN
# How it was run: as §1
# SPI1 = SPI1 (Homo sapiens, UniProt P17947 1-270); settings: protein: recombinant; tags: N-terminal GST; dsDNA, one strand shown
# How it was run: as §1
# SPIB = SPIB (Homo sapiens, UniProt Q01892 1-262); settings: protein: recombinant; tags: N-terminal GST; dsDNA, one strand shown
# How it was run: as §1
# ELK3 = target: T6, ELK3 (Homo sapiens, UniProt P41970 1-407); settings: protein: recombinant; tags: N-terminal GST; dsDNA, one strand shown
# T6 sequence: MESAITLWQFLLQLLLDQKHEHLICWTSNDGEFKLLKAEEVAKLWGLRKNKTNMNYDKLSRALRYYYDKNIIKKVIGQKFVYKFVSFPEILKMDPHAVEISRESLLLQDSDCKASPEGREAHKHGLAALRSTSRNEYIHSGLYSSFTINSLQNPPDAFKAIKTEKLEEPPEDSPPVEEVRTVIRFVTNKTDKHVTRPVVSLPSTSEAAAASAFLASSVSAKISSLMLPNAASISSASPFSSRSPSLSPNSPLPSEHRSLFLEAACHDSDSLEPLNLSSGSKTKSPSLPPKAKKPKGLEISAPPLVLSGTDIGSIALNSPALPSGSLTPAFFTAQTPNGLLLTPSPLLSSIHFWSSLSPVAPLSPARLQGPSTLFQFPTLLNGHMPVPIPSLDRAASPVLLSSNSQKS
# How it was run: as §1
# FEV = target: T7, FEV (Homo sapiens, UniProt Q99581 1-238); settings: protein: recombinant; tags: N-terminal GST; dsDNA, one strand shown
# T7 sequence: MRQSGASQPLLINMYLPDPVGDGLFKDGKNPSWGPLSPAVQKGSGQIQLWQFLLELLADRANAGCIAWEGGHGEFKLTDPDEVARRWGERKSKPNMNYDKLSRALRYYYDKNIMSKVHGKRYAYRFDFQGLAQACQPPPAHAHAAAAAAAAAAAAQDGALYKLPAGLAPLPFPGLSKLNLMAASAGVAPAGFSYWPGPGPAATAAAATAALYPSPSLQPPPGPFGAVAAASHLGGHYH
# How it was run: as §1
# ETV5 = ETV5 (Homo sapiens, UniProt P41161 1-510); settings: protein: recombinant; tags: N-terminal GST; dsDNA, one strand shown
# How it was run: as §1
# HSF1 = HSF1 (Homo sapiens, UniProt Q00613 1-529); settings: protein: recombinant; tags: N-terminal GST; chain copies: 3; dsDNA, one strand shown
# How it was run: as §1
# SPIC = target: T8, SPIC (Homo sapiens, UniProt Q8N5J4 1-248); settings: protein: recombinant; tags: N-terminal GST; dsDNA, one strand shown
# T8 sequence: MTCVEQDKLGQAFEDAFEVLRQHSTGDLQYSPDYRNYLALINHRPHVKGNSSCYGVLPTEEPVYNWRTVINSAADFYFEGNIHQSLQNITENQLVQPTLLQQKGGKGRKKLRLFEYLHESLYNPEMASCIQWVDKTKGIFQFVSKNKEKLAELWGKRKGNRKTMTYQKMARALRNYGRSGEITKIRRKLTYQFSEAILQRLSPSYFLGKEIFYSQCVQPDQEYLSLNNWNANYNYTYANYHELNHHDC
# How it was run: as §1
# ELF4 = ELF4 (Homo sapiens, UniProt Q99607 1-663); settings: protein: recombinant; tags: N-terminal GST; dsDNA, one strand shown
# How it was run: as §1
# ELK4 = target: T9, ELK4 (Homo sapiens, UniProt P28324-2 1-405); settings: protein: recombinant; tags: N-terminal GST; dsDNA, one strand shown
# T9 sequence: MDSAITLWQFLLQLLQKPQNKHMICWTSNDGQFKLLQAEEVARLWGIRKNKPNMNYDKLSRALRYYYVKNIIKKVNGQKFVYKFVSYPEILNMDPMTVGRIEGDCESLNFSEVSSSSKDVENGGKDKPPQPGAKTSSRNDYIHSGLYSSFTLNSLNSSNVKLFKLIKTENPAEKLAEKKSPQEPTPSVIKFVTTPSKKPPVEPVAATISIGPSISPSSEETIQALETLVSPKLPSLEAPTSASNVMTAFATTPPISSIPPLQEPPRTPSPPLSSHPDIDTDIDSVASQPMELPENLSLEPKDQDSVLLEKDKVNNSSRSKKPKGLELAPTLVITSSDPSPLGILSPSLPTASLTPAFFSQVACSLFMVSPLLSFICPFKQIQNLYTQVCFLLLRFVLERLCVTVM
# How it was run: as §1
# ETV2 = target: T10, ETV2 (Homo sapiens, UniProt O00321 1-342); settings: protein: recombinant; tags: N-terminal GST; dsDNA, one strand shown
# T10 sequence: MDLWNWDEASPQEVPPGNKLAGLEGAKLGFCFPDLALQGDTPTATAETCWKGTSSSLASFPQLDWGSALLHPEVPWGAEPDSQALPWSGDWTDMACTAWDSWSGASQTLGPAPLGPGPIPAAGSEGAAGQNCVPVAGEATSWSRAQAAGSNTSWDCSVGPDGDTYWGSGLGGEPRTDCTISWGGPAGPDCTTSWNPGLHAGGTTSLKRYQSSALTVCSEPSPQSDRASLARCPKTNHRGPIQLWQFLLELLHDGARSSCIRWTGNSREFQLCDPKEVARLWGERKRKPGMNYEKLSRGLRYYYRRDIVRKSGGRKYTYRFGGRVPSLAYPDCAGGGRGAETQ
# How it was run: as §1
# CRX = CRX (Homo sapiens, UniProt O43186 1-299); settings: protein: recombinant; tags: N-terminal GST; dsDNA, one strand shown
# How it was run: as §1
# ETV1 = ETV1 (Homo sapiens, UniProt P50549 1-477); settings: protein: recombinant; tags: N-terminal GST; dsDNA, one strand shown
# How it was run: as §1
# Chain of ETV1 (P50549 whole entry): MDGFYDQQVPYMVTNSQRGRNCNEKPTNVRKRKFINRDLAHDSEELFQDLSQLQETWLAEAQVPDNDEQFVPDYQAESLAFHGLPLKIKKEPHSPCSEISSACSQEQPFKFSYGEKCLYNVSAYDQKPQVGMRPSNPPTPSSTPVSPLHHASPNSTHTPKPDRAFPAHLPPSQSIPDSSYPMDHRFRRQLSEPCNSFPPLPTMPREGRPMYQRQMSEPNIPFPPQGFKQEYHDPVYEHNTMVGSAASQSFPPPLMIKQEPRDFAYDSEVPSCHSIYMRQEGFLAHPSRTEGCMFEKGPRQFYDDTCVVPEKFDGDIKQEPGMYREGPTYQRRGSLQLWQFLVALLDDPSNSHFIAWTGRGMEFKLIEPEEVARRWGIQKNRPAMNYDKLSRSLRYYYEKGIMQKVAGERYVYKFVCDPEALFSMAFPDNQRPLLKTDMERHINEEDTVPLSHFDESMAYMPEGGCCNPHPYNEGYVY
# Chain of SPIB (Q01892 whole entry): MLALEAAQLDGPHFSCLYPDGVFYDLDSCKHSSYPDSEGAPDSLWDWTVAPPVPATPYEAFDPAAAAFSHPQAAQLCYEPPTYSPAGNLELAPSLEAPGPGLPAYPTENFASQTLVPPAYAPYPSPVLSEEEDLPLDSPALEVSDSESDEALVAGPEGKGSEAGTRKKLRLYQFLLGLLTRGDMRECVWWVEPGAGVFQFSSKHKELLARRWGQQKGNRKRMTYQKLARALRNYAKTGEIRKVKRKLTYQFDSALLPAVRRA
# Chain of ETV5 (P41161 whole entry): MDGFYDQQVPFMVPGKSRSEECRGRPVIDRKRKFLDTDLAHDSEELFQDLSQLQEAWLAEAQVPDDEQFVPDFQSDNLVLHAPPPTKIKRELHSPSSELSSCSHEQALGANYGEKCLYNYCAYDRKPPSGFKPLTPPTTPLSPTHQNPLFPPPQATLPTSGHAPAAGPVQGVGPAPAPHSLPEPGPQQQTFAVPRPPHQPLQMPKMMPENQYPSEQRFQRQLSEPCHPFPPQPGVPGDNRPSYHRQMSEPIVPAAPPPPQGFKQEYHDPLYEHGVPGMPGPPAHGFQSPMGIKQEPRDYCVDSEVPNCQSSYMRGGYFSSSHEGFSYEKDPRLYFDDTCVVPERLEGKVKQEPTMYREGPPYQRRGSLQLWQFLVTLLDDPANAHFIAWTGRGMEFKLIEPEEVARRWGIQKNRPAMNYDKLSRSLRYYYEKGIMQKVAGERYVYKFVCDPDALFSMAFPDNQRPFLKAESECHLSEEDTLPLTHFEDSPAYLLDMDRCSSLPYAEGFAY
# Chain of HSF1 (Q00613 whole entry): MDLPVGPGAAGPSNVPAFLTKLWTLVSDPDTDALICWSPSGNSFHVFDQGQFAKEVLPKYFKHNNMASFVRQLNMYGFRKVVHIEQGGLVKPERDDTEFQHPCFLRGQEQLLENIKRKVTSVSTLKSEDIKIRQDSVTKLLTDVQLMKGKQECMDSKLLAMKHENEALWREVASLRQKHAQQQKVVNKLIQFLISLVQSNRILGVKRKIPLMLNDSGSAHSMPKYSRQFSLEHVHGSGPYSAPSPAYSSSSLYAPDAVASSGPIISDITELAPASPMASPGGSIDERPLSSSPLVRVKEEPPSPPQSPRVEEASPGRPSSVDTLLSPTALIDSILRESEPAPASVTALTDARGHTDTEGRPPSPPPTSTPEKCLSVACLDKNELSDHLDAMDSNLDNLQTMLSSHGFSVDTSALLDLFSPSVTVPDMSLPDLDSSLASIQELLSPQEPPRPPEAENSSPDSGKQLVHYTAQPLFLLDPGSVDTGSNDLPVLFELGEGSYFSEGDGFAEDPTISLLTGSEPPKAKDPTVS
# Chain of CRX (O43186 whole entry): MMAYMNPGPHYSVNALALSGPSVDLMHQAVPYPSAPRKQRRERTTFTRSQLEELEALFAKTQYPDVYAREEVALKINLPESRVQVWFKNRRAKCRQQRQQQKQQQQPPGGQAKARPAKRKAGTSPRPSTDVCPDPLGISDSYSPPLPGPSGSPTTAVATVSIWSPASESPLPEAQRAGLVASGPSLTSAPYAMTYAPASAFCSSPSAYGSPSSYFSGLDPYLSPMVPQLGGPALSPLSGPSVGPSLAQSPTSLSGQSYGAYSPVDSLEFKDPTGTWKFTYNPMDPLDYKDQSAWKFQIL
# Chain of ELF1 (P32519 whole entry): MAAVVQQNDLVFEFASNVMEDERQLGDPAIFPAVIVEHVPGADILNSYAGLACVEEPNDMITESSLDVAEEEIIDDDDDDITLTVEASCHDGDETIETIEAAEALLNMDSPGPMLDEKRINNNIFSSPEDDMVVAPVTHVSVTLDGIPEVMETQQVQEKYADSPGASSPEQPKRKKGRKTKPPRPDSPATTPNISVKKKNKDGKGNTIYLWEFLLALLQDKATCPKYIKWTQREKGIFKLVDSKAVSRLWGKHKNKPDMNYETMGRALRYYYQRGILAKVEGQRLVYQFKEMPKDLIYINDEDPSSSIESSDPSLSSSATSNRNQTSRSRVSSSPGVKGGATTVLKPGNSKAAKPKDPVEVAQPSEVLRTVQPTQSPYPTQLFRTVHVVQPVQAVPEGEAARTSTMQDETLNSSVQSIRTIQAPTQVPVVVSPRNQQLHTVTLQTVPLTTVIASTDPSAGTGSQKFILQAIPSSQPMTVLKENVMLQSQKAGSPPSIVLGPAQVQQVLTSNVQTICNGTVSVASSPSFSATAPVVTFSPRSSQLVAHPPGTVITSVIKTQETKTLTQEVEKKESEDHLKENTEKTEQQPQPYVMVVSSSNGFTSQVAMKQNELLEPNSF
# Chain of ELF4 (Q99607 whole entry): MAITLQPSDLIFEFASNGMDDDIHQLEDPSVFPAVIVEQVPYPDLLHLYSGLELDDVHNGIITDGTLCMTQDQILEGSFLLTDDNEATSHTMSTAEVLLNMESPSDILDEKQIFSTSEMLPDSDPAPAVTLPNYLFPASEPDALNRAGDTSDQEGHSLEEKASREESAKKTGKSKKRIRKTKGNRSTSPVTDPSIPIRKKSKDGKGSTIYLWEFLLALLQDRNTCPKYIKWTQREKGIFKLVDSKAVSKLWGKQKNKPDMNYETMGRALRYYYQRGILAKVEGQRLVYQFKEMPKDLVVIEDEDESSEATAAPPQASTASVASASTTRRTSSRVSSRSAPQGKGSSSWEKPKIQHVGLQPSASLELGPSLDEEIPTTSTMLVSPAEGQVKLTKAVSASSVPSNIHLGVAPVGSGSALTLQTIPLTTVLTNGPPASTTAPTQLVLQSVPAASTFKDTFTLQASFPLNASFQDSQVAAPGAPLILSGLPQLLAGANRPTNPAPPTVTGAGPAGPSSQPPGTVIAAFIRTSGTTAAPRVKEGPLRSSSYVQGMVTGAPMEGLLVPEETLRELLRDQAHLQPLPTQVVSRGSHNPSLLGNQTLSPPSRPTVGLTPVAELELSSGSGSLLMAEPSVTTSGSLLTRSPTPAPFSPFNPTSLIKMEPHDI
sequence,measurement,setting,value
TTACGA,binding signal,FLI1,"1.21 fold enrichment (6-mer frequency, TF over GST control)"
same,binding signal,ELK1,"1.14 fold enrichment (6-mer frequency, TF over GST control)"
same,binding signal,GABPA,"1.18 fold enrichment (6-mer frequency, TF over GST control)"
same,binding signal,ERG,"1.06 fold enrichment (6-mer frequency, TF over GST control)"
same,binding signal,ELF1,"1.14 fold enrichment (6-mer frequency, TF over GST control)"
same,binding signal,EHF,"1.07 fold enrichment (6-mer frequency, TF over GST control)"
same,binding signal,SPI1,"1.09 fold enrichment (6-mer frequency, TF over GST control)"
same,binding signal,SPIB,"1.07 fold enrichment (6-mer frequency, TF over GST control)"
same,binding signal,ELK3,"1.09 fold enrichment (6-mer frequency, TF over GST control)"
same,binding signal,FEV,"1.11 fold enrichment (6-mer frequency, TF over GST control)"
same,binding signal,ETV5,"1.07 fold enrichment (6-mer frequency, TF over GST control)"
same,binding signal,HSF1,"1.46 fold enrichment (6-mer frequency, TF over GST control)"
same,binding signal,SPIC,"1.02 fold enrichment (6-mer frequency, TF over GST control)"
same,binding signal,ELF4,"1.16 fold enrichment (6-mer frequency, TF over GST control)"
same,binding signal,ELK4,"1.16 fold enrichment (6-mer frequency, TF over GST control)"
same,binding signal,ETV2,"1.17 fold enrichment (6-mer frequency, TF over GST control)"
same,binding signal,CRX,"1.89 fold enrichment (6-mer frequency, TF over GST control)"
same,binding signal,ETV1,"1.16 fold enrichment (6-mer frequency, TF over GST control)"
